“And” between values parts separate entries of the source, which are not always exact repeats. Identical values can stand only once. Some compounds were tested as several samples or in several runs, with calls that do not always agree. The source made the active and inactive calls. How the source made its calls: active means hit-call score of the fitted dose curve at least 0.9, where 1 is the maximum; inactive means score below 0.9.
Legend:
[1] = ATG_E_Box_CIS: Attagene CIS-FACTORIAL HepG2 Assay for human Enhancer Box (E-box) (AID 2282936); details: HepG2 E-box cis-reporter transcription, actives raise or lower the signal
In short: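 Cells: HepG2 (human liver), transient MRTU transfection. Exposure 24 h. RNA → oligo(dT) RT → PCR → 6-FAM label → HpaI → CE. Activity fitted both directions relative to DMSO.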

[2] = ATG_M_61_CIS: Attagene CIS-FACTORIAL HepG2 Assay for M61 Transcription Factor (Internal Marker) (AID 2282937); details: HepG2 Attagene CIS-FACTORIAL M61 internal marker reporter; actives raise or lower the signal
In short: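 Multiplexed reporter mRNA assay, HepG2 human hepatoma cells, 24 h treatment. Signal: FAM-labelled, HpaI-digested RT-PCR fragments by CE. Fit: bidirectional, baseline DMSO.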

[3] = ATG_EGR_CIS: Attagene CIS-FACTORIAL HepG2 Assay for human Early Growth Response 1 (EGR1) (AID 2282938); details: HepG2 Attagene CIS-FACTORIAL EGR reporter mRNA; actives raise or lower the signal
In short: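 Multiplexed cis-reporter system in human hepatoma HepG2 cells, transiently transfected. Cells are dosed for 24 h; reporter transcripts are amplified, fluorescently tagged and sized by capillary electrophoresis, with DMSO as negative control.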

[4] = ATG_M_19_CIS: Attagene CIS-FACTORIAL HepG2 Assay for M19 Transcription Factor (Internal Marker) (AID 2282939); details: HepG2 Attagene CIS-FACTORIAL M19 internal marker reporter; actives raise or lower the signal
In short: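 Signals come from fluorescence of labelled reporter-specific PCR fragments resolved by capillary electrophoresis, following 24 h treatment of HepG2 cells transfected with cis-promoter reporter units; activity was fitted in both directions relative to DMSO.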

[5] = ATG_ERE_CIS: Attagene CIS-FACTORIAL HepG2 Assay for Estrogen Response Element (ERE) (AID 2282940); details: HepG2 ERE cis-reporter, Attagene RNA transcript; actives raise or lower the signal
In short: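 Fluorescence of capillary-separated, FAM-labelled reporter cDNA fragments indicates reporter mRNA levels in HepG2 cells exposed to chemicals for 24 h. Transient transfection with cis-regulated units; data fitted in both directions against DMSO.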

[6] = ATG_Ets_CIS: Attagene CIS-FACTORIAL HepG2 Assay for human Erythroblast Transformation Specific (ETS) (AID 2282941); details: HepG2 ETS cis-reporter transcription, actives raise or lower the signal
In short: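 Steps: transfect HepG2 with multiple reporter units; treat compound 24 h; isolate RNA, DNase-treat, reverse-transcribe; PCR-amplify, label with 6-FAM, digest with HpaI; separate by capillary electrophoresis. Activity fitted both directions versus DMSO.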

[7] = target: Hepatocyte nuclear factor 3-beta (Homo sapiens) (UniProt Q9Y261); test: ATG_FoxA2_CIS: Attagene CIS-FACTORIAL HepG2 Assay for human Forkhead box A2 (FOXA2) (AID 2282942); details: HepG2 cis-reporter transcription factor activity, 24 h; actives raise or lower the signal
Sequence of Hepatocyte nuclear factor 3-beta (Homo sapiens) (Q9Y261 whole entry, looked up): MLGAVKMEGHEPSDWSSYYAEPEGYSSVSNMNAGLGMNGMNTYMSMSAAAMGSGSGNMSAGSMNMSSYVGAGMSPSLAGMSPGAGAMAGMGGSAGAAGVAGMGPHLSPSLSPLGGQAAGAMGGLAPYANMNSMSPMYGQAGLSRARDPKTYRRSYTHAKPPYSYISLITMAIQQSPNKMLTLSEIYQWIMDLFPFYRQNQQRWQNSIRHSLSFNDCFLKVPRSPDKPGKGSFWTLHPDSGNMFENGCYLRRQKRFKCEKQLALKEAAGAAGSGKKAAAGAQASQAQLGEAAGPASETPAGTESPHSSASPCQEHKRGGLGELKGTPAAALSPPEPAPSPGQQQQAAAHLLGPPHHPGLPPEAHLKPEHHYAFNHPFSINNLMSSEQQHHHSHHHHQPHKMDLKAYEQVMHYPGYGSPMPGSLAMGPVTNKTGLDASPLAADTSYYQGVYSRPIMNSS
In short: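 Multiplexed cis-element reporter assay in transiently transfected HepG2. Twenty-four hours post-dosing, RNA was reverse-transcribed, amplified, FAM-labelled, HpaI-digested and separated by CE. Activity gain or loss relative to DMSO.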

[8] = ATG_FoxO_CIS: Attagene CIS-FACTORIAL HepG2 Assay for human Forkhead box O (FoxO) (AID 2282943); details: HepG2 Attagene cis-reporter, FoxO element, mRNA; actives raise or lower the signal
In short: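 Human hepatoma HepG2 cells carry transiently introduced reporter transcription units controlled by cis promoter elements. Chemical treatment lasted 24 h, and mRNA signal was compared with DMSO.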

[9] = ATG_GATA_CIS: Attagene CIS-FACTORIAL HepG2 Assay for human GATA Binding Protein (AID 2282944); details: HepG2 GATA cis-element reporter, Attagene multiplex mRNA; actives raise or lower the signal
In short: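 After transfecting HepG2 cells with multiple cis-regulated reporter units, chemicals are dosed for 24 h; isolated RNA undergoes RT-PCR and fluorescent labeling before capillary electrophoresis, with activity expressed against DMSO.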

[10] = ATG_GLI_CIS: Attagene CIS-FACTORIAL HepG2 Assay for human Zinc Finger Protein GLI1 (AID 2282945); details: HepG2, Attagene cis-factorial reporter mRNA, GLI element; actives raise or lower the signal
In short: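 Bidirectional curve fits relative to DMSO, using reporter mRNA levels from RT-PCR plus capillary electrophoresis. Cells were HepG2 transiently carrying cis-regulated reporter constructs, harvested 24 h after dosing.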

| SMILES | outcome [1] | outcome [2] | outcome [3] | outcome [4] | outcome [5] | outcome [6] | outcome [7] | outcome [8] | outcome [9] | outcome [10] | AC50 [3] | AC50 [1] | AC50 [6] | AC50 [5] | AC50 [8] | AC50 [10] |
| --- | --- | --- | --- | --- | --- | --- | --- | --- | --- | --- | --- | --- | --- | --- | --- | --- |
| CCCN(CCC)C(=O)SCC | inactive | inactive | inactive | inactive | inactive | inactive | inactive | inactive | inactive | inactive |  |  |  |  |  |  |
| S=C(S)NCCNC(=S)S.[Mn+2].[S-]C([S-])=NCCN=C([S-])[S-].[Zn+2] | inactive | inactive | inactive | inactive |  | inactive | inactive | inactive | inactive | inactive | 16.2 µM (active) and 16.5 µM (active) and 3.53 µM (active) |  |  |  |  |  |
| CC(=O)S[C@@H]1CC2=CC(=O)CC[C@]2(C)[C@H]2CC[C@@]3(C)[C@@H](CC[C@@]34CCC(=O)O4)[C@H]12 | inactive | inactive | inactive | inactive | inactive | inactive | inactive | inactive | inactive | inactive | 17.6 µM (active) and 27.2 µM (active) | 7.33 µM (active) and 26.6 µM (active) and 18.4 µM (active) | 100 µM (active) |  |  |  |
| C#CCOC(=O)[C@@H](C)Oc1ccc(Oc2ncc(Cl)cc2F)cc1 | inactive | inactive | inactive | inactive | inactive | inactive | inactive | inactive | inactive | inactive |  |  |  |  |  |  |
| O=C(Nc1ccc([N+](=O)[O-])cc1Cl)c1cc(Cl)ccc1O | inactive | inactive |  | inactive | inactive | inactive |  | inactive | inactive | inactive | 894 nM (active) |  |  |  |  |  |
| COC(=O)c1cccc(C)c1S(=O)(=O)NC(=O)Nc1nc(OCC(F)(F)F)nc(N(C)C)n1 | inactive | inactive | inactive | inactive | inactive | inactive |  | inactive | inactive | inactive |  |  |  |  |  |  |
| COC(=O)c1ccccc1C(=O)O | inactive | inactive | inactive | inactive | inactive | inactive |  | inactive | inactive | inactive |  |  |  |  |  |  |
| Cc1nn(C)c(Oc2ccccc2)c1C=NOCc1ccc(C(=O)OC(C)(C)C)cc1 | inactive | inactive |  | inactive | inactive | inactive | inactive | inactive | inactive | inactive | 934 nM (active) |  |  |  |  |  |
| COC(=O)c1ccc(CNS(C)(=O)=O)cc1S(=O)(=O)NC(=O)Nc1nc(OC)cc(OC)n1 | inactive | inactive | inactive | inactive | inactive | inactive | inactive | inactive | inactive | inactive |  |  |  |  |  |  |
| O=C(O)C1(C(=O)Nc2ccc(Cl)cc2Cl)CC1 | inactive | inactive | inactive | inactive | inactive | inactive | inactive | inactive | inactive | inactive |  |  |  |  |  |  |
| CCCCOC(=O)C(C)Oc1ccc(Oc2ccc(C(F)(F)F)cn2)cc1 (stereo not given) | inactive | inactive | inactive | inactive | inactive | inactive |  | inactive | inactive | inactive |  |  |  |  |  |  |
| CCCOC(=O)c1ccc(C(=O)OCCC)nc1 | inactive | inactive | inactive | inactive | inactive | inactive |  | inactive | inactive | inactive |  |  |  |  |  |  |
| N#CSCSc1nc2ccccc2s1 | inactive | inactive | inactive | inactive | inactive | inactive |  | inactive | inactive | inactive |  | 6.89 µM (active) |  |  |  |  |
| c1ccc2[nH]c(-c3cscn3)nc2c1 | inactive | inactive | inactive | inactive | inactive | inactive |  | inactive | inactive | inactive |  |  |  |  |  |  |
| CCCCC(CC)CN1C(=O)C2C3C=CC(C3)C2C1=O (stereo not given) | inactive | inactive | inactive | inactive | inactive | inactive | inactive | inactive | inactive | inactive |  |  |  |  |  |  |
| CCN(Cc1c(F)cccc1Cl)c1c([N+](=O)[O-])cc(C(F)(F)F)cc1[N+](=O)[O-] | inactive | inactive | inactive | inactive |  | inactive |  | inactive | inactive | inactive |  |  |  | 1.81 µM (active) |  |  |
| CCCN(CCC)c1c([N+](=O)[O-])cc(C(F)(F)F)c(N)c1[N+](=O)[O-] | inactive | inactive | inactive | inactive | inactive | inactive | inactive |  | inactive | inactive |  |  |  |  | 50 µM (active) |  |
| CCSC(=O)N(CC(C)C)CC(C)C | inactive | inactive | inactive | inactive | inactive | inactive | inactive | inactive | inactive | inactive |  |  |  |  |  |  |
| CCOC(=O)NCCOc1ccc(Oc2ccccc2)cc1 | inactive | inactive |  | inactive |  | inactive | inactive | inactive | inactive | inactive | 50000 nM (active) |  |  | 12.6 µM (active) |  |  |
| CCOC(=O)c1ccc(O)cc1 | inactive | inactive | inactive | inactive |  | inactive |  | inactive | inactive | inactive |  | 167 µM (active) |  |  |  |  |
| CN(C)C(=O)Nc1ccc(Cl)c(Cl)c1 | inactive | inactive | inactive | inactive | inactive | inactive | inactive | inactive | inactive | inactive | 60300 nM (active) |  |  |  |  |  |
| CC(C)(c1ccc(O)cc1)c1ccc(O)cc1 | inactive | inactive | inactive | inactive |  | inactive |  | inactive | inactive | inactive | 100 µM (active) [middle of 6 runs] |  | 101 µM (active) and 33.7 µM (active) |  | 57.7 µM (active) | 58.5 µM (active) |
| O=C(O)c1ccccc1 | inactive | inactive | inactive | inactive | inactive | inactive |  | inactive | inactive | inactive |  |  |  |  |  |  |
| CC(C)CCCCCCc1ccc(O)cc1 | inactive | inactive | inactive | inactive |  | inactive |  | inactive | inactive | inactive | 17.7 µM (active) and 17.3 µM (active) | 17.6 µM (active) and 16.8 µM (active) and 15.6 µM (active) | 17.1 µM (active) | 644 nM (active) [middle of 4 runs] | 20.3 µM (active) and 17.9 µM (active) |  |
| CCC(O)=C1C(=O)CC(C(=O)O)CC1=O (stereo not given) | inactive | inactive | inactive | inactive | inactive | inactive | inactive | inactive | inactive | inactive |  |  |  |  |  |  |
| CCN(CC)C(=O)c1cccc(C)c1 | inactive | inactive | inactive | inactive | inactive | inactive | inactive | inactive | inactive | inactive |  |  |  |  |  |  |
| COC(=O)c1c(Cl)nn(C)c1S(=O)(=O)NC(=O)Nc1nc(OC)cc(OC)n1 | inactive | inactive | inactive | inactive | inactive | inactive | inactive | inactive | inactive | inactive |  |  |  |  |  |  |
| CCCCOC(=O)[C@@H](C)Oc1ccc(Oc2ccc(C(F)(F)F)cn2)cc1 | inactive | inactive | inactive | inactive |  | inactive | inactive | inactive | inactive | inactive |  |  |  | 59.1 µM (active) |  |  |
